Compound activity (PubChem BioAssay)
DAX1 inh-1: inhibitors of human orphan nuclear receptor DAX1 (NR0B1); HEK293 Gal4-DAX1 luciferase reporter, luminescence; inhibition, % at 6.75 µM; hit rate 0.99% among 340,000;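 active = inhibition above the mean over all tested compounds plus 3 SD, cut at about 4.2% in these data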;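 also: inhibition shows as a rise in luminescence from relieved DAX1 repression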
Target sequence (P51843 207-470 limits assumed): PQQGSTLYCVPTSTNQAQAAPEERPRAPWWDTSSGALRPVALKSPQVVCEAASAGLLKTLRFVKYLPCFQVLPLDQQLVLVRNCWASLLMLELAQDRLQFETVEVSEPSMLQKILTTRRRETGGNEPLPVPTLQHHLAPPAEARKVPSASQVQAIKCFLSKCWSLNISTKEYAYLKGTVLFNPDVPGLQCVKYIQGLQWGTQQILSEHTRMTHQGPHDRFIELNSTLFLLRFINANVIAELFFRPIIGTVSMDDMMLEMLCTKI
ssDAF-12 act: S. stercoralis DAF-12 activation, primary screen; HEK293 ssDAF-12/GRIP1 lit1-tk-luc reporter, luminescence; % of 3 µM dafachronic acid response; activation, % at 6.8 µM; hit rate 1% among 370,000; AID 652126;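 active = activation above the mean over all tested compounds plus 3 SD, cut at about 0.9% in these data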
DAX1 inh-2: inhibitors of DAX1 repression of SF-1 activated StAR promoter. AID 652010. HEK293T StAR-luciferase reporter, SF-1/DAX-1 repression relief. inhibition, % at 6.8 µM. hit rate 1.1% among 370,000;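 active = inhibition above the mean over all tested compounds plus 3 SD, cut at about 3.6% in these data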;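 also: higher inhibition means more luminescence from relief of DAX-1 repression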
hcDAF-12 act: H. contortus DAF-12 activation, primary screen; HEK293 hcDAF-12 lit1-tk-luc reporter, luminescence; 0% DMSO, 100% Δ7-dafachronic acid; activation, % at 6.8 µM; hit rate 1.4% among 370,000;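 active = activation above the mean of all tested compounds plus 3 SD, cut at about 5.5% in these data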
hgDAF12 agonist: activates the H. glycines DAF-12 receptor ligand-binding domain | HEK293 GAL4-hgDAF12 UAS-luciferase reporter, agonist luminescence; normalized to butyrate control | activation, % at 6.8 µM | hit rate 1.8% among 370,000 | AID 687014;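 active = activation above a cutoff set at the mean of all screened compounds plus 3 SD, cut at about 10% in these data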
Large screens that a line does not name were inactive. Most compounds without a hit are left out; they make up all but 4.1% or so of the library.

COCCCN1C(=O)[C@H](CC(=O)NCCC(C)C)[C@]2(C(=O)OC)CCCCC=C12	none (no result: DAX1 inh-1)
O=C(O)c1ccc(-c2nc(-c3cccc(C(F)(F)F)c3)cs2)cc1	none
CC(C)(C)OC(=O)N1CCC(N[C@@H](Cc2ccccc2)C(=O)NCC(c2ccccc2)c2ccccc2)(C(=O)NC2CCCCC2)CC1	none (no result: DAX1 inh-1, DAX1 inh-2)
C/C(=N\Nc1ccc(Cl)c(C(=O)O)c1)c1ccc(Br)s1	none
O=C(CC1SC(=Nc2ccccc2)N(CCc2ccccn2)C1=O)Nc1ccc(F)cc1 (stereo unspecified)	hcDAF-12 act 6.2
CCCC/C(=N\NC(=O)c1ccc(Br)o1)c1ccccc1	none
COc1cccc(CNC(=S)OC2CCC23CCC(c2ccccc2)CC3)c1 (stereo unspecified)	none (no result: DAX1 inh-1)
Cc1ccc(OC(=O)COc2ccccc2C)c(-n2nc3ccccc3n2)c1	hcDAF-12 act 6.2
O=C(/C=C/Nc1ccc(F)cc1)c1ccc(Br)cc1	hgDAF12 agonist 11
C#CCSc1nnc(-c2ccc(OC)cc2)o1	DAX1 inh-1 4.5, hgDAF12 agonist 11
COC(=O)[C@]12C[C@H](CC(=O)N3CCN(C(=O)C4CC4)CC3)C(=O)N(Cc3cccc4ccccc34)C1=C[C@H](COCc1ccccc1)O[C@@H]2C	none (no result: DAX1 inh-1)
CCn1cc(CN2CCN(Cc3ccc(C)o3)C(CCO)C2)c2ccccc21 (stereo unspecified)	hcDAF-12 act 5.6
Clc1c(-c2ccccc2)nc2ccccn12	ssDAF-12 act 1.6
CCOC(=O)c1ccc(NC(=O)Nc2ccc3c(c2)OCCO3)cc1	none
CSCCC(c1nc2ccccc2[nH]1)n1c(/C=C/c2ccc(F)c(F)c2)nc2ccccc21 (stereo unspecified)	ssDAF-12 act 0.9 (no result: DAX1 inh-1)
COc1ccc(NC(=O)CCNC(=O)N2CC(=O)Nc3ccccc32)cc1	none
O=C(Nc1ccc2[nH]ncc2c1)c1ccccc1Cl	hgDAF12 agonist 13
CC(Sc1nnc(NC2CC2)s1)C(=O)Nc1ccc(S(N)(=O)=O)cc1 (stereo unspecified)	none
CCOC(=O)C(C(=O)OCC)C(Nc1cccc(Br)c1)c1ccccc1 (stereo unspecified)	none
Brc1ccc(-c2noc(COc3ccc4ccccc4c3)n2)o1	none
CCN(CC)c1ccc(C=Nn2c(-c3ccc(F)cc3)n[nH]c2=S)c(O)c1	none (no result: DAX1 inh-1)
c1cnc(SCC2CCCCC2)c(-c2nc3ccccc3[nH]2)c1	none (no result: DAX1 inh-1)
CCCCNC(=O)C1CCN(S(=O)(=O)N2CCCCCC2)CC1	hcDAF-12 act 5.9
CC(=O)c1cc(-c2ccc(Cl)c(C(F)(F)F)c2)c(=O)n2c1CCC2	none (no result: DAX1 inh-1)
Cc1ccc(-c2nnn(CC(=O)N(CC(=O)NC3CCCCC3)c3ccccc3F)n2)o1	DAX1 inh-1 4.2
O=C(Nc1nc2ccsc2c(=O)s1)c1ccc(F)cc1Cl	DAX1 inh-1 7.8
CCC[C@H]1[C@@H](NC(=O)C2CCOC2)CC[C@@]23CCCN2C(=O)CCC[C@@H]13 (stereo partly specified)	none (no result: DAX1 inh-1, DAX1 inh-2)
COc1cc(C)ccc1OCc1cc(C(=O)N2CCC(c3ccc(F)cc3)C2)no1 (stereo unspecified)	hgDAF12 agonist 13
CCOC(=O)C1(CCCc2ccccc2)CCN(C(=O)c2ocnc2C)CC1	none
Cc1ccc(/C=C/C(=O)Nc2ccc(N(C)C)cc2)o1	ssDAF-12 act 1.6
COCCCN1CC(=O)N2C(c3cccc(C)c3)c3[nH]c4ccccc4c3C[C@H]2C1=O (stereo partly specified)	none
COc1ccc(CC(=O)Nc2ccc(/C(C)=N\NC(=O)c3ccc(Br)o3)cc2)cc1	hcDAF-12 act 6.2, hgDAF12 agonist 12
CCCCNC(=O)C[C@H]1C[C@@]2(C(=O)OC)C(=C[C@H](C(C)(C)C)O[C@@H]2C)N(CCc2ccc(OC)c(OC)c2)C1=O	none (no result: DAX1 inh-1)
Cc1ccc(S(=O)(=O)N2CCCC2C(=O)N2CCN(c3ccccc3)CC2)cc1C (stereo unspecified)	none (no result: DAX1 inh-1)
O=C(Nc1ccccc1)c1ccc(NCCc2ccccc2)c([N+](=O)[O-])c1	none
O=C(Nc1ccccc1F)Nc1ccccc1F	none
C[n+]1cn(/N=C/c2ccccc2)c2ccccc21	hcDAF-12 act 5.8
COc1ccc(NC(=O)NCCC2=CCCCC2)cc1	hgDAF12 agonist 12
CC1CC(NC(=O)c2c(O)nc3sccn3c2=O)CC(C)(C)C1 (stereo unspecified)	DAX1 inh-1 6.4
O=C(NCc1cccnc1)c1ccc2sc([C@@H]3O[C@H](CO)[C@H](O)[C@H](O)[C@H]3O)nc2c1	ssDAF-12 act 0.9 (no result: DAX1 inh-1)
COc1ccccc1NC(=S)N1CC(C)OC(C)C1 (stereo unspecified)	DAX1 inh-1 4.6
